Data as given in PubChem BioAssay (NCI).
About 83,000 compounds went through this panel and 20% of them were active in at least one assay; those are over-represented in the sample as a whole.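 How to read the values: 0–100, growth inhibition (40 = 60% inhibited); 0, no net growth; -100 to 0, cell death (-40 = 40% of starting cells died; -100 = all dead).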 Calls of active or inactive are those of the source. How the source made its calls: active means growth percent below 10; inactive means the rest.

Key:
Test in all cases: NCI-60 one-dose screen, 48 h (100 = growth as untreated, 0 = no growth, -100 = all killed)
NCI-H322M lung = settings: 10 µM unless noted
HOP-62 NSCLC = settings: 10 µM unless noted
NCI-H460 lung = settings: 10 µM unless noted
NCI-H522 lung = settings: 10 µM unless noted
A549/ATCC NSCLC = settings: 10 µM unless noted
786-0 renal = settings: 10 µM unless noted
DU-145 prostate = settings: 10 µM unless noted
K-562 leukemia = settings: 10 µM unless noted
MALME-3M melanoma = settings: 10 µM unless noted
MDA-MB-231 breast = settings: 10 µM unless noted
SF-268 CNS = settings: 10 µM unless noted
SF-295 CNS = settings: 10 µM unless noted
SF-539 CNS = settings: 10 µM unless noted
UACC-257 melanoma = settings: 10 µM unless noted
NCI-H226 lung = settings: 10 µM unless noted
HOP-92 NSCLC = settings: 10 µM
COLO 205 colon = settings: 10 µM unless noted
RXF 393 renal = settings: 10 µM unless noted
M14 melanoma = settings: 10 µM unless noted

Measured: growth

c1ccc(C(c2nc3ncncc3[nH]2)N2CSc3nc4ncncc4n3C2)cc1 (centres undefined)
inactive: NCI-H322M lung 64.3% | HOP-62 NSCLC 26.3% | NCI-H460 lung 83.6% | NCI-H522 lung 39.8% | A549/ATCC NSCLC 92.2% | 786-0 renal 33.9% | DU-145 prostate 34.1% | K-562 leukemia 24.8% | MALME-3M melanoma 58.5% | MDA-MB-231 breast 49.7% | SF-268 CNS 66.8% | SF-295 CNS 39.6% | SF-539 CNS 49.5% | UACC-257 melanoma 76%

CCOc1ccccc1NC1=C(Cl)C(=O)c2nc(C)ccc2C1=O
inactive: NCI-H226 lung 17.6% | HOP-62 NSCLC 84.3% | NCI-H460 lung 12.1% | A549/ATCC NSCLC 59.1% | COLO 205 colon 99.2% | SF-268 CNS 32.8% | SF-295 CNS 90.7%
active: HOP-92 NSCLC -89.2% | NCI-H522 lung -43.5% | 786-0 renal -88.2% | DU-145 prostate -85% | K-562 leukemia 1.26% | MALME-3M melanoma -71.4% | MDA-MB-231 breast -63.6% | SF-539 CNS -37.3% | UACC-257 melanoma -88.3%

CC(O)c1cc2ccccc2c(=O)o1 (centres undefined)
inactive: NCI-H226 lung 89.2% | NCI-H322M lung 103% | HOP-62 NSCLC 105% | NCI-H460 lung 104% | NCI-H522 lung 98.6% | A549/ATCC NSCLC 102% | 786-0 renal 101% | COLO 205 colon 112% | DU-145 prostate 110% | K-562 leukemia 101% | MALME-3M melanoma 98.2% | MDA-MB-231 breast 103% | RXF 393 renal 129% | SF-268 CNS 98.3% | SF-295 CNS 97.7% | SF-539 CNS 95.2% | UACC-257 melanoma 96.7% | M14 melanoma 107%

NS(=O)(=O)c1ccc(Nc2nc(N/N=C/c3c[nH]c4ccccc34)nc(Nc3ccccc3)n2)cc1
active: RXF 393 renal -25.2%
inactive: NCI-H322M lung 54.4% | HOP-62 NSCLC 63.8% | NCI-H460 lung 41.2% | HOP-92 NSCLC 61.4% | NCI-H522 lung 31.6% | 786-0 renal 41.8% | COLO 205 colon 40.9% | DU-145 prostate 43.4% | K-562 leukemia 23% | MALME-3M melanoma 46.1% | MDA-MB-231 breast 48.8% | SF-268 CNS 59.2% | SF-295 CNS 31.5% | SF-539 CNS 47.6% | UACC-257 melanoma 63.1%
